A short description of assay [1]: compound effects on lung adenocarcinoma cell viability – A549, calcein-AM fluorescence, 48 h, basal, profiling panel (AID 1162). Conditions: higher = more signal.
Assay [2] in a line: compound effects on differentiated 3T3-L1 adipocyte viability – cell-based, 3T3-L1 adipocytes, calcein-AM fluorescence, 48 h, basal, profiling panel (AID 1163). Conditions: 3T3-L1 adipocytes viability, higher = more signal.
Assay [3] is described as follows: compound effects on hepatocellular carcinoma cell viability – HepG2, calcein-AM fluorescence, 48 h, basal, profiling panel (AID 1164). Conditions: higher = more signal.
Assay [4] can be described thus: compound effects on multiple myeloma cell viability – MM1S, calcein-AM fluorescence, 48 h, basal, profiling panel (AID 1165).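 Note: viability of MM1S multiple myeloma cells under basal unstimulated conditions.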 The settings on record: higher = more signal.
A short description of assay [5]: calcein-AM signal in unstimulated myeloma cells – cell-based, calcein-AM fluorescence, 48 h, PK04 Diversity Set, profiling panel (AID 1166).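 Note: cells grown under basal conditions without added stimulus.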 Conditions: RPMI8226 myeloma viability, higher = more signal.
Assay [6] can be described thus: JC-1 mitochondrial signal, unstimulated HepG2 cells – cell-based, JC-1 fluorescence, 24 h, 100 nL compound, profiling panel (AID 1167). Conditions: HepG2 mitochondrial potential, higher = more signal.
Assay [7] is described as follows: JC-1 mitochondrial signal, unstimulated adipocytes – cell-based, JC-1 fluorescence, 3T3-L1 adipocytes, 24 h, 100 nL compound, profiling panel (AID 1168). Conditions: JC-1 mitochondrial fluorescence, higher = more signal, called active from +8 up or from −8 down.
Assay [8] can be described thus: JC-1 mitochondrial signal, unstimulated myeloma cells – cell-based, JC-1 fluorescence, RPMI8226, 24 h, 100 nL compound, profiling panel (AID 1169). Conditions: JC-1 mitochondrial potential fluorescence, higher = more signal.
The nature of assay [9]: JC-1 mitochondrial signal, unstimulated MM1S myeloma – cell-based, JC-1 fluorescence, 24 h, 100 nL compound, profiling panel (AID 1170). The settings on record: MM1S mitochondrial potential, higher = more signal.
The nature of assay [10]: resazurin metabolic signal in A549 cells – cell-based, resazurin fluorescence, 24 h, PK04 Diversity Set, profiling panel (AID 1171). Conditions: A549 viability, higher = more signal, called active from +8 up or from −8 down.

Here are results for 15 molecules from PubChem BioAssay.

The source made the active and inactive calls.
Note: test concentration not given here.

On to `CN1C(=O)C2C=CC(C(O)c3cccc4ccccc34)N(NC(=O)OC(C)(C)C)C2C1=O` (stereo not given), for which the z-score in assay [1] is -0.927; in assay [2], -0.0679; in assay [3], -0.559; in assay [4], -0.248; in assay [5], -1.49; in assay [6] it was -2.24. For the same molecule, the z-score in assay [7] was -0.532 (inactive); in [8], 0.219; in assay [9] it was 0.437; in [10], -0.195 (inactive).
As for `Cc1ccc(S[C@]2(C(=O)O)CC(=O)N(Cc3ccccc3C(F)(F)F)[C@@H]2c2ccc(CO)cc2)cc1`, the z-score was 0.391 in assay [1]; -0.208 in [2]; 0.775 in assay [3]; -0.804 in assay [4]; 0.393 in [5]; 0.143 in assay [6]. The z-score in assay [7] is 0.998 (inactive); in assay [8], 0.171; in [9], -0.446; in [10] it was 0.142 (inactive).
Regarding `Cc1cc(C)c(C(O)C2C=CC3C(=O)N(c4ccccc4)C(=O)C3N2Nc2ccc([N+](=O)[O-])cc2)c(C)c1` (stereo not given), the z-score is -0.308 in assay [1]; 1.09 in assay [2]; -0.0308 in [3]; -0.86 in assay [4]; -0.662 in [5]; -1.95 in [6]. Moreover, the z-score in [7] is -3.61 (inactive); in [8], -0.367; in assay [9], -1.04; in assay [10], 0.634 (inactive).
As to `COC(=O)[C@@]1(Cc2ccc(F)cc2)[C@H]2c3cc(C(=O)N(C)C)n(CCSCCO)c3C[C@H]2CN1C(=O)c1ccccc1`, the z-score in assay [1] is -0.716; in assay [2], -0.352; in assay [3], 0.665; in assay [4], -0.684; in [5], -1.08; in [6], -0.572. In addition, the z-score was -0.682 (inactive) in [7], -0.0796 in assay [8], 0.172 in [9] and -0.0793 (inactive) in [10].
For `O=C(N1CCOCC1)[C@@]1(CCS(=O)(=O)c2ccccc2)COC(c2ccc(OCCCO)cc2)=N1`, the z-score is 0.437 in [1]; -1.09 in [2]; -0.0333 in [3]; 0.205 in [4]; 0.108 in assay [5]; -0.33 in assay [6]. Moreover, the z-score is -0.4 (inactive) in [7], 0.238 in [8], -0.659 in assay [9] and 0.201 (inactive) in assay [10].
Take `COC(=O)[C@@]1(Cc2ccc(OC)cc2)[C@H]2c3cc(C(=O)N(C)C)n(Cc4cc(F)c(F)c(F)c4)c3C[C@H]2CN1C(=O)c1ccccc1`: the z-score in [1] is -1.81; in [2], 0.745; in assay [3], -0.909; in assay [4], -1.59; in [5], -2.93; in assay [6] it was 3.22. Further, the z-score in assay [7] is -0.149 (inactive); in assay [8], -0.863; in assay [9] it was -0.971; in assay [10], -1.48 (inactive).
As for `O=C1O[C@@H](c2ccccc2)[C@@H](c2ccccc2)N2[C@@H](c3ccc(O)cc3)[C@]3(C(=O)Nc4ccc(C#CC5=CCCCC5)cc43)[C@@H](C(=O)Nc3nc4ccccc4s3)[C@H]12`, the z-score was 0.583 in assay [1]; -0.0897 in [2]; 1.46 in assay [3]; -0.575 in assay [4]; -1.81 in [5]; -2.6 in assay [6]. The z-score in assay [7] was 0.03 (inactive); in assay [8], -0.745; in assay [9], -1.02; in assay [10] it was -0.361 (inactive).
In the case of `COC(=O)[C@@]1(Cc2ccc(F)cc2)[C@@H]2[C@@H](CC(=O)[C@H]2CC(=O)C(=O)N2CCCC2)CN1C(=O)c1ccccc1`, the z-score in assay [1] is -0.974; in assay [2], -0.0508; in assay [3] it was -0.191; in [4], -2; in [5], -1.73; in assay [6], 0.129. Also, the z-score in [7] was -1.52 (inactive); in assay [8], -0.96; in assay [9], -1.25; in assay [10], -0.919 (inactive).
As for `CN(C)CCCCCCNC(=O)[C@@H]1C[C@@H]2C(=O)NCC(=O)N2[C@@H]1c1ccc(O)cc1`, the z-score in assay [1] was -0.627; in assay [2], 0.5; in [3] it was -0.963; in [4], -0.539; in assay [5], 0.71; in assay [6], -1.16. Besides, the z-score in assay [7] is -0.782 (inactive); in assay [8], 0.3; in assay [9] it was 0.216; in [10] it was -0.898 (inactive).
Regarding `Cc1ccc(S[C@]2(C(=O)NCc3ccccc3)CC(=O)N(C3Cc4ccccc4C3)[C@@H]2c2ccc(CO)cc2I)cc1`, the z-score in assay [1] is 1.38; in assay [2] it was -0.196; in assay [3], 1.54; in assay [4], -2.33; in [5] it was -1.52; in assay [6], 0.353. For the same molecule, the z-score in [7] was 0.698 (inactive); in [8] it was -0.686; in assay [9], -0.972; in [10], -0.862 (inactive).
Turning to `COCCCNC(=O)[C@@H]1c2ccccc2C(=O)N(Cc2cc(F)cc(C(F)(F)F)c2)[C@H]1c1ccc(CO)cc1`, the z-score is 0.323 in assay [1]; 0.0853 in assay [2]; 0.463 in assay [3]; 0.575 in assay [4]; -0.725 in assay [5]; 1.25 in [6]. Moreover, the z-score is -0.82 (inactive) in assay [7], 1.15 in assay [8], -0.33 in assay [9] and 0.301 (inactive) in assay [10].
Consider `COCCOC(=O)N1C(=O)[C@@]2(c3cc(C#CC4(O)CCCCCC4)ccc31)[C@H](C(=O)N1CCN(c3ncccn3)CC1)[C@H]1C(=O)O[C@H](c3ccccc3)[C@H](c3ccccc3)N1[C@@H]2c1ccc(O)cc1`, for which the z-score in assay [1] was 1.09; in assay [2] it was 0.146; in assay [3], 0.871; in assay [4], -1.12; in [5], -0.372; in assay [6], -0.641. Moreover, the z-score was 0.799 (inactive) in assay [7], -0.57 in [8], 0.532 in assay [9] and 0.445 (inactive) in assay [10].
For the molecule `COC(=O)[C@@]1(Cc2ccc(OC)cc2)[C@H]2c3cc(C(=O)N(C)C)n(Cc4cc(C)n(C)n4)c3C[C@H]2CN1C(=O)c1ccccc1`, the z-score in assay [1] is -0.892; in assay [2], 0.336; in assay [3] it was -0.384; in assay [4], -0.407; in assay [5], -1.77; in [6], 1.57. The z-score is -0.938 (inactive) in assay [7], 0.534 in [8], -0.228 in assay [9] and -1.9 (inactive) in assay [10].
`C=CC[C@@]1(C(=O)NCCN2CCOCC2)N=C(c2ccc(OCCCO)cc2)O[C@@H]1c1ccccc1`: the z-score in [1] was -0.181; in assay [2], 0.458; in assay [3], -0.253; in assay [4], 0.672; in [5] it was 0.418; in assay [6], 0.603. The z-score in assay [7] was -0.672 (inactive); in [8] it was 0.574; in assay [9] it was 0.4; in [10] it was 1.28 (inactive).
Regarding `C=C(COC)/C(=C/C[C@@H](OC(=O)c1ccncc1)c1cccc(OCCO)c1)c1cc(C(=O)OC)ccc1OC`, the z-score was -0.637 in [1]; -0.628 in assay [2]; -1.45 in assay [3]; -2.22 in [4]; -2.37 in assay [5]; 1.37 in assay [6]. Besides, the z-score in [7] is -0.109 (inactive); in assay [8], -0.574; in assay [9], -1.26; in [10], -1.8 (inactive).
